Bioassay records as filed in PubChem BioAssay.
Sampled rows, rich in hits. Any-hit rate of the full collection: about 19%.
Shiga inhibitor: A qHTS for Small Molecule Inhibitors of Shiga Toxin; Vero cells, Shiga toxin protein synthesis inhibition reporter; inhibition, % at 38.7 µM; actives 9.2% (n = 290,000); in the data active = inhibition mostly above about 28%, no sharp cut-off; inactive = mostly below about 43%; also: 0% is about no effect
Marburg entry inh: qHTS for inhibitors of binding or entry into cells for Marburg Virus | Marburg virus pseudotyped entry inhibition, cell reporter | Potency, µM (series often up to 37.8 µM), for inactives: top-dose activity change, negative = inhibition, usual class: inhibitors | actives 1.8% (n = 300,000) | AID 540276, 2011; calls by dose curve; tested in HEK293 cells; also: potency is read from the fitted curve at half-maximal effect; % is scaled to controls: 0 for no effect and ±100 for the full control effect
Pf growth 48h: Primary qHTS for delayed death inhibitors of the malarial parasite plastid, 48 hour incubation; Potency, µM (top dose mostly 28.7 µM), for inactives: top-dose activity change, negative = inhibition, most hits filed as inhibitors; actives 5.9% (n = 310,000); P. falciparum luciferase growth in erythrocytes, 48 h; also: potency is read from the fitted curve at half-maximal effect; % is scaled to controls: 0 for no effect and ±100 for the full control effect
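A one-generation exposure of luciferase-tagged malaria parasites in RPMI 1640/Albumax erythrocyte culture, 37 C and 5% CO2. Inhibition is inferred from decreased luminescence after adding detection reagent.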
Pf growth 96h: Primary qHTS for delayed death inhibitors of the malarial parasite plastid, 96 hour incubation. P. falciparum luciferase reporter growth, 96 h. actives 6.9% (n = 320,000). Potency, µM (doses to about 28.7 µM), for inactives: top-dose activity change, negative = inhibition, hits mostly inhibitors; also: potency is read from the fitted curve at half-maximal effect; % is scaled to controls: 0 for no effect and ±100 for the full control effect
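P. falciparum expressing integrated firefly luciferase, in erythrocytes at 2% hematocrit, 0.05% parasitemia, incubated with compounds 96 h at 37 C, 5% CO2. Growth inhibition read as loss of luminescence; two-generation exposure targets delayed-death apicoplast inhibitors.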
Lassa entry inh: qHTS for Inhibitors of binding or entry into cells for Lassa Virus; Lassa virus pseudotype entry inhibition, cell reporter; Potency, µM (top dose mostly 37.9 µM), inactives show at the top dose activity change, negative = inhibition, most hits filed as inhibitors; actives 1.2% (n = 300,000); AID 540256, 2011; calls by dose curve; tested in HEK293 cells; also: potency is read from the fitted curve at half-maximal effect; % is scaled to controls: 0 for no effect and ±100 for the full control effect; nearly all actives have a fitted effect of over 50% in size
Cycloheximide cs: Cycloheximide Counterscreen for Small Molecule Inhibitors of Shiga Toxin. cell reporter, cycloheximide protein synthesis inhibition counterscreen. max response, %. actives 12% (n = 300,000); in the data active = max response mostly above about 13%, no sharp cut-off; inactive = mostly below about 14%; also: read at 38.3 µM for the half of the compounds with a filed dose; 0% is about no effect
An asterisk follows results filed as active; u = inconclusive; x = no result shown; + = active, no number; [ ] = another dose, or the depositor's remark. Unless noted, calls follow the shape of the dose curve; as a rule, active = well fitted inhibition curve with a large enough effect; inconclusive = small, poorly fitted or top-dose-only effect, or another doubt; inactive = no such curve, though single readings can be large or run the other way.

SMILES	Shiga inhibitor	Marburg entry inh	Pf growth 48h	Pf growth 96h	Lassa entry inh	Cycloheximide cs
COc1ccc(CCC(=O)NCC23CC4CC(CC(C4)C2)C3)cc1	-19	x	-10%	-10%	x	15*
COc1ccc(S(=O)(=O)N(CC(=O)Nc2cc(C)ccc2OC)Cc2ccccc2)cc1	x	x	x	x	-34%[46.1 µM]	x
C/C(CC(=O)N1CCCC1)=N\NC(=O)c1cc2ccccc2cc1O	48	x	u	-24%	x	14
CC(=O)Nc1ccc(C(=O)OCC(=O)NC(=O)NC(C)(C)C)cc1	-20	3%	x	u	11%	-4
CCCCNC(NCCCC)=C(S(=O)(=O)CC)S(=O)(=O)CC	23	10%	5%	u	24%	-4
CCC1Oc2ccc(C)cc2N(CC(=O)N(Cc2ccncc2)Cc2ccco2)C1=O (stereo not given)	-8	-24%	12µM*	5%	9%	-4
CCc1cc2c(=O)c(-c3nc(C)cs3)c(CCCC(=O)O)oc2cc1O	8	-12%[46.1 µM]	3%	9.3µM*	12%[46.1 µM]	-5
Nc1[nH]n(-c2ccccc2)c(=O)c1N=Nc1ccc2c(c1)OCCO2	59*	u	300%	388%	u	33*
CCOC(=O)c1c(-c2ccc(OC)cc2)csc1NC(=O)CSc1ncnc2sccc12	-13	-34%	u	5.2µM*	-7%	-2
NC(=O)c1ccccc1OCc1nnc(-c2ccccc2Br)o1	65*	10%[46.1 µM]	8%	-6%	24%[46.1 µM]	19
O=C(NCc1cccs1)c1ccc(N2CCCCC2)nc1	112*	-2%	u	-22%	-16%	53*
S=C(Nc1ccc(Cl)cc1)NC1CCN(Cc2ccccc2)CC1	-7	u	u	6.6µM*	u	-3
CCCS(=O)(=O)c1c(S(=O)(=O)CCC)c2cnccn2c1C(=O)c1ccc(OC)cc1	8	x	10µM*	u	x	1
NC(=O)C(c1ccc(Sc2ccccc2)nn1)c1ccc(Cl)cc1Cl (stereo not given)	-17	8%	-6%	x	-20%	-3
O=C(/C=C/c1ccc(S(=O)(=O)NCc2ccco2)cc1)NCc1cccc(Cl)c1	46*	-16%	-11%	u	-21%	29*
Cc1ccc(-n2c(-c3cccs3)nc3nc4ccccc4nc32)cc1	-8	x	1%	2.9µM*	x	-2
CCOC(=O)COn1c(=O)c(-c2ccc(Cl)cc2)[n+]([O-])c2ccccc21	6	x	48%	71%	x	-1
OCCN1CCN(Cc2cc(Cl)c3cccnc3c2O)CC1	-12	u	x	u	u	-3
Cc1cc(C)c(C(=O)c2ccc(C(=O)N3CCCCC3)cc2)c(C)c1	-5	-21%[46.1 µM]	u	7%	u	-1
N#CC(C#N)=Cc1ccc(C=C(C#N)C#N)cc1	27	u	u	3%	1%[46.1 µM]	20*
CCc1cccc(NC(=O)Nc2cccs2)c1	+	u	u	u	-13%	28*
Cc1ccc2nc(NC(=O)/C=C/c3ccc4c(c3)OCO4)sc2c1	10	12%	-11%	-18%	6%	3
Cc1ccc(OCCSCc2nnc(NC(=O)Nc3cccc(Cl)c3)s2)cc1	-12	u	12µM*	u	u	-5
O=C(NC(=S)Nc1ccccc1CO)C1CCCCC1	x	u	x	x	2%[46.1 µM]	x
CSc1nc(-c2ccc(Cl)cc2Cl)[nH]c(=O)c1C#N	-13	u	4%	-6%	6%	-6
SMILES	Shiga inhibitor	Marburg entry inh	Pf growth 48h	Pf growth 96h	Lassa entry inh	Cycloheximide cs
O=C(COc1ccc(Cl)cc1)OCc1csc(Nc2ccccc2)n1	18	25%	-10%	u	19%	10
ClCCNc1nc2ccc(Cl)cc2[nH]1	15	9%	53%	11%	u	19*
CC(=O)N1CCn2c3ccc(C)cc3c3cccc1c32	47*	2%	60%	50%	-5%	24*
CC(=O)c1ccc(NC(=O)C(C)OC(=O)c2ccc3c(c2)nc(C)n3-c2ccccc2)cc1 (stereo not given)	45*	u	1%	21%	15%	29*
CCOC(=O)c1ccc(NC(=O)c2cn(-c3ccccc3)nc2-c2ccncc2)cc1	-2	7.1µM*	4.1µM*	0%	-25%	-3
C1CCN(c2nc(N3CCCCC3)nc(N3CCNCC3)n2)CC1	56	-1%	22%	-23%	-4%	-3
CC1(C)Cc2cccc(OCC(=O)OCc3nnc(-c4ccccc4)o3)c2O1	x	u	-20%	-25%	17%	x
CN(C)c1ccc(/C=C/C(=O)c2cccnc2)cc1	72*	u	11%	32%	22%[46.1 µM]	42*
O=C(/C=C/c1ccc2c(c1)OCO2)Nc1nc2ccccc2s1	62*	u	324%	-10%	u	41*
COc1ccc(NC(=O)CSC2=Nc3ccccc3C3=NC(CCC(=O)NC4CCCCC4)C(=O)N23)cc1Cl (stereo not given)	x	0%[46.1 µM]	x	x	-9%[46.1 µM]	x
CCCCc1nc2cc(C(=O)N3CCC[C@H]3CO)ccc2o1	39*	x	58%	u	x	20*
CC(NCCC1(C(C)C)CCOC(C)(C)C1)c1cccs1 (stereo not given)	27	x	24%	u	x	8.8*
O=C(COC(=O)c1ccc(Br)o1)Nc1nc2ccccc2s1	3	14%	8%	43%	5%	1
CCOC(=O)N1CCN(C(=O)c2cc(COc3cccc(C(C)=O)c3)on2)CC1	45	-11%	-9%	-10%	2%	41*
CCCCN1CC(COCc2ccccc2)Oc2cccc(Oc3ccc(C(C)C)cc3)c2S1(=O)=O (stereo not given)	x	x	x	x	-3%[46.1 µM]	x
O=C1[C@H]2[C@@H](c3ccc(F)cc3)N3C(=O)N(c4cccc(Br)c4)C(=O)[C@@]3(Cc3ccc(Cl)cc3)[C@H]2C(=O)N1C1CCCCC1	-9	x	2.9µM*	3.3µM*	x	-1
CC1CC(C)CN(CC(=O)c2ccc(OC(F)F)cc2)C1 (stereo not given)	26*	2%	7%	-26%	8%	34*
COc1ccccc1CNC(=O)c1cc2ccccc2oc1=O	-12	x	-17%	-23%	x	-3
COc1ccc(NC(=O)CCN2C(=O)c3ccccc3C2=O)cc1	x	x	u	3%	x	-2
COc1ccc(Cl)cc1NC(=S)N(Cc1ccccc1C)CC1CCC(C(=O)O)CC1 (stereo not given)	-6	u	-24%	u	u	-11
Cc1ccc(NC(=O)CSCC(=O)Nc2nnc(C)s2)cc1	x	-3%	-1%	19%	2%	x
CCOC(=O)c1ccc(N2C(=O)c3n[nH]c(-c4ccco4)c3C2c2ccc(O)c(OCC)c2)cc1 (stereo not given)	x	7.9µM*	x	x	u	x
O=C(N/N=C/c1ccc(OC(F)F)cc1OC(F)F)c1ccc(Br)cc1	8	7%	-27%	u	0%	-1
